Sampled rows, rich in hits. Any-hit rate of the full collection: about 2.8%.
POLB inh – qHTS Assay for Inhibitors of DNA Polymerase Beta | P06746 | Pol beta primer extension/strand displacement, fluorescence kinetic | Potency, µM (titrated, usually from 114 µM), actives largely listed as inhibitors | 1.3% of 340,000 active | AID 485314, 2010
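Curves were derived by four-parameter Hill fits of normalized qHTS data. The kinetic fluorescent primer-extension read was taken at 0 and 10 min after 50 nM substrate, following a 15 min room-temperature preincubation of 10 nM enzyme with compounds.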
FEN1 inh – qHTS Assay for the Inhibitors of Human Flap endonuclease 1 (FEN1); P39748; Recombinant FEN1 flap cleavage, fluorescence, 15 min; Potency, µM (doses to about 114 µM), hits mostly inhibitors; 0.35% of 390,000 active; also: nearly all actives have a fitted effect of over 65% in size
Target sequence (P39748 whole entry, looked up): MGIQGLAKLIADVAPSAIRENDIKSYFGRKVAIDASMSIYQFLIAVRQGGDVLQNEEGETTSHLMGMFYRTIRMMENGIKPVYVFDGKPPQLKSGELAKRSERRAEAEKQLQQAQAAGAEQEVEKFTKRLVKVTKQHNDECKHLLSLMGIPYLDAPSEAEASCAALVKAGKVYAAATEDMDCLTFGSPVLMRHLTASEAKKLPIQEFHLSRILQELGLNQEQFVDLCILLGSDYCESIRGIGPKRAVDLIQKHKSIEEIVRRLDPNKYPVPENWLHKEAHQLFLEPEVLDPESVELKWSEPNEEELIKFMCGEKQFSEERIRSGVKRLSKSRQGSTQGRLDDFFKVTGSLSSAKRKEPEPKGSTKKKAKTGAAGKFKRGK
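Steps: FEN1 (10 nM) dispensed; compound added by pin tool; 15 min at room temperature; substrate added to 50 nM final; reads at 0 min and 15 min; data normalized and fitted (four-parameter Hill).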
Pol eta inh – qHTS for Inhibitors of Polymerase Eta; Potency, µM (doses to about 114 µM), actives largely listed as inhibitors; AID 588591, 2011; recombinant Pol eta, fluorescent DNA replication assay; 1.2% of 390,000 active
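Pol eta (10 nM) was preincubated with compounds for 15 min at room temperature, after which fluorescent replication substrate (50 nM final) was added to start the reaction. Fluorescence was read kinetically at 0 and 10 min.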
POLK inh – qHTS for Inhibitors of Polymerase Kappa; DNA polymerase kappa (Homo sapiens), Q9UBT6; purified Pol kappa, fluorescent DNA synthesis assay, 10 min; Potency, µM (highest dose often 107 µM), most hits filed as inhibitors; 0.53% of 400,000 active
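10 nM Pol kappa preincubated 15 min at room temperature with compounds, then reaction started with substrate at 50 nM final. Fluorescence read kinetically at 0 and 10 min; buffer-only wells served as negative control.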
PI5P4K alpha inh – qHTS for Inhibitors of phosphatidylinositol 5-phosphate 4-kinase (PI5P4K); PI5P4Kalpha enzyme, ADP-Glo luminescence, 60 min; stronger effect = lower value; 1.2% of 330,000 active; Phosphatidylinositol 5-phosphate 4-kinase type-2 alpha (Homo sapiens), P48426; AID 652105, 2013; max response, %; active = max response of -50% or lower; inconclusive = between -30% and -50%; inactive = -30% or higher; also: value at the top dose of about 77 µM
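Controls without substrate or without enzyme flank wells where PI5P4Kalpha converts substrate using 5 microM ATP (final). Incubation lasts 60 minutes at room temperature; ADP formed is read by ADP-Glo luminescence.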
POLI inh – qHTS for Inhibitors of Polymerase Iota; DNA polymerase iota (Homo sapiens), Q9UNA4; Pol iota fluorescent replication assay, 10 min; Potency, µM (top dose mostly 115 µM), most hits filed as inhibitors; 1% of 390,000 active
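Pol iota at 10 nM preincubated 15 min with compounds at room temperature; reaction started with fluorescent substrate, 50 nM final. Fluorescence read kinetically at 0 and 10 min; buffer-only wells as negative control.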
Of the large screens only hits and unclear results are named; the others gave an inactive call. Unless noted, calls follow the shape of the dose curve; as a rule, active = well fitted curve in the direction sought with a large enough effect; inconclusive = small, poorly fitted or top-dose-only effect, or another doubt; inactive = no such curve, though single readings can be large; an effect the other way counts as inactive or inconclusive.

Cc1ccc(NC(=O)CCc2nnc3ccc(NCc4ccco4)nn23)cc1F	PI5P4K alpha inh inconclusive, POLI inh inconclusive
O=C(Nc1nnc(S(=O)(=O)N2CCCCC2)s1)c1cccc(Br)c1	Pol eta inh 45µM, POLI inh inconclusive
Cc1cc(Cn2cnc3c2C[C@@H](C(=O)O)N(C(=O)C(c2ccccc2)c2ccccc2)C3)ccc1N	none (no result: POLB inh, FEN1 inh, Pol eta inh, PI5P4K alpha inh, POLI inh)
Cc1ccc(Nc2ccc(N3CCN(C(=O)c4cccc([N+](=O)[O-])c4)CC3)nn2)cc1	none (no result: PI5P4K alpha inh)
COc1cc(C2Nc3cccc4cccc(c34)N2)ccc1O	Pol eta inh inconclusive
CCOc1ccc(S(=O)(=O)N(C(=O)c2ccncc2)c2ccc3oc(C)c(C(=O)OC)c3c2)cc1	none (no result: PI5P4K alpha inh)
O=C(CSc1nnc(NC(=O)C2CC(=O)N(c3ccccc3)C2)s1)NCc1ccco1 (centres undefined)	POLB inh 89µM, Pol eta inh inconclusive, POLK inh inconclusive, PI5P4K alpha inh inconclusive, POLI inh 50µM
C/C(=C/c1ccccc1)C(=O)N1CCN(c2ccc(F)cc2)CC1	none
COc1ccc2cc(S(=O)(=O)NCc3cccnc3)ccc2c1	none
O=C(/C=C/c1ccc(Cl)cc1)NC1CC2CCC1C2 (centres undefined)	none
O=C(N/N=C/C(Br)=C/c1ccccc1)c1n[nH]c2c1CCC2	Pol eta inh inconclusive, POLK inh inconclusive, POLI inh 3.55µM (no result: PI5P4K alpha inh)
CC1=NN(c2nc(-c3ccc(C)cc3)cs2)C(=O)C1N=Nc1cccc(O)c1 (centres undefined)	POLB inh 12.6µM, Pol eta inh inconclusive, POLK inh inconclusive, PI5P4K alpha inh -70.9, POLI inh inconclusive
COc1cccc(OCc2nnc(SCC(=O)NCc3ccco3)n2CCc2ccccc2)c1	POLB inh 22.4µM, Pol eta inh 14.1µM, POLK inh inconclusive, PI5P4K alpha inh inconclusive, POLI inh inconclusive
O=C1NC(=S)N/C1=C/c1cc([N+](=O)[O-])ccc1O	PI5P4K alpha inh -60.9, POLI inh inconclusive
C=CCn1c(SCC(=O)NCC2CCCO2)nc2scc(-c3ccco3)c2c1=O (centres undefined)	POLB inh 7.1µM, POLI inh inconclusive (no result: PI5P4K alpha inh)
CC(=O)N1CCOc2cc(S(=O)(=O)Nc3c(C)cccc3C(C)C)c(Cl)cc21	POLI inh 79.4µM (no result: PI5P4K alpha inh)
Cc1cccc(C(=O)OCc2cc(=O)n3nc(-c4cccs4)sc3n2)c1	POLB inh 20µM, Pol eta inh inconclusive, POLK inh inconclusive, POLI inh 89µM (no result: PI5P4K alpha inh)
O=C1C(Cl)=C(N2CCN(c3ccccc3[N+](=O)[O-])CC2)C(=O)c2ccccc21	Pol eta inh inconclusive, POLI inh 7.9µM
N#Cc1ccc(C(=O)OCC(=O)NC(=O)NCc2ccccc2)cc1	none (no result: POLB inh)
CC(=O)Nc1ccc(/C=C/c2ccncc2)cc1	none (no result: POLB inh, Pol eta inh, PI5P4K alpha inh)
CC1=NN(c2nc(-c3ccc(C)cc3)cs2)C(=O)C1N=Nc1ccccc1O (centres undefined)	none
Cc1ccccc1Nc1c(F)c(F)c(F)c(F)c1C(=O)O	none
COc1ccc(-n2cc3c(-c4cccc(Br)c4)nnc(C)c3n2)cc1	FEN1 inh 79µM, POLI inh inconclusive
CCCOc1ccc(/C=c2\sc3nc(-c4ccco4)nn3c2=O)cc1OCC	POLB inh inconclusive, Pol eta inh inconclusive, POLK inh inconclusive, PI5P4K alpha inh inconclusive, POLI inh 22µM
Cc1nnc(N/N=C/c2cc([N+](=O)[O-])c(N3CCC(C)CC3)cc2N2CCC(C)CC2)n1N	POLI inh 4µM (no result: PI5P4K alpha inh)
COC(=O)c1cc2nc(-c3ccccc3)cc(C)n2n1	Pol eta inh inconclusive
COc1cc(/C=C2\C(=O)ON=C2c2ccccc2)cc(Cl)c1O	PI5P4K alpha inh -67, POLI inh inconclusive
O=c1cc(O)c2sc(Nc3ccc(F)c(Cl)c3)nc2[nH]1	POLB inh 56µM, PI5P4K alpha inh -69
O=C(O)c1ccccc1-c1ccccc1C(=O)Nc1ccc2c(c1)[nH]c(=O)c1ccccc12	Pol eta inh 50.1µM, PI5P4K alpha inh inconclusive
COc1cc2ccccc2cc1C(=O)Nc1ccc2oc(-c3cccc(C)c3)nc2c1	none (no result: PI5P4K alpha inh)
C=C1CC2C3C=C(C)C4=CC(=O)CCC4(C)C3CCC2(C)[C@@]1(OC(C)=O)C(C)=O (some centres undefined)	none (no result: POLB inh, FEN1 inh, Pol eta inh, PI5P4K alpha inh, POLI inh)
O=C(/C=C/c1ccc(O)cc1)c1ccc(NC2=C(N3CCCCC3)C(=O)c3ccccc3C2=O)cc1	POLB inh inconclusive, Pol eta inh inconclusive, POLI inh 28µM
Cc1ccnc(N=O)c1	FEN1 inh 50µM, PI5P4K alpha inh inconclusive (no result: POLB inh)
O=C1C(F)=CC(COC(c2ccccc2)(c2ccccc2)c2ccccc2)OC1n1cc(F)c(=O)[nH]c1=O (centres undefined)	Pol eta inh 50µM, PI5P4K alpha inh inconclusive, POLI inh inconclusive (no result: POLB inh)
COc1cc(C2Nc3cccc4cccc(c34)N2)cc(OC)c1OC(C)=O	FEN1 inh 32µM, Pol eta inh inconclusive, PI5P4K alpha inh inconclusive, POLI inh inconclusive
Fc1ccccc1Nc1nc2c(s1)CCc1ccccc1-2	none (no result: FEN1 inh, Pol eta inh, POLK inh, PI5P4K alpha inh, POLI inh)
CC(=O)Nc1ccc(NC(=O)CCc2nc3sc4c(c3c(=O)[nH]2)CCCC4)cc1	Pol eta inh inconclusive, PI5P4K alpha inh inconclusive, POLI inh 39.8µM (no result: POLB inh)
COc1cc2nc(N3CCOCC3)nc(NC3CCN(C)CC3)c2cc1OC	FEN1 inh inconclusive (no result: POLB inh, Pol eta inh, PI5P4K alpha inh)
N#Cc1ccc(C(=O)CSc2n[nH]c(=O)n2-c2cccnc2)cc1	none
O=C(NCCO)c1ccc(CSc2nc3ccccc3[nH]2)cc1	none
O=c1cc[nH]c2c(Cl)cccc12	none
CC1=NN(c2ccccc2)C(=O)/C1=C/c1cccs1	FEN1 inh inconclusive, POLI inh 1.26µM
O=C1S/C(=C\c2ccc(O)c([N+](=O)[O-])c2)C(=O)N1c1ccccc1Cl	Pol eta inh inconclusive, PI5P4K alpha inh inconclusive, POLI inh inconclusive
O=C1C([N+](=O)[O-])=C(O)c2cccc3cccc1c23	POLB inh 11.2µM (no result: FEN1 inh, Pol eta inh, POLK inh, PI5P4K alpha inh, POLI inh)
CCCCN1C(=O)C(=O)N(CC(=O)Nc2sc(CC)cc2C(=O)OCC)C1=O	POLI inh 79µM (no result: POLB inh)

From PubChem
